# Reference: PubChem BioAssay
# The source made the active and inactive calls.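 Rule for the calls, unless noted: active = luciferase signal above three times the same-plate solvent-only control wells; inactive = the rest.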
# Legend:
# [1] = differential killing of epithelial or mesenchymal cells, primary screen, imaging, PC-3E GFP, TEM4-18 mCherry, co-culture (AID 1345086;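 active = compounds killing one labelled cell type while sparing the other, by normalised counts and ratio limits, not self-fluorescent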;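 for all read-outs here: cells exposed to compound for 72 h before imaging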;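 for red/green cell ratio (normalised): normalised mesenchymal count divided by normalised epithelial count so high means epithelial killing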); conditions: imaging cell counts, at 1 µM; for red/green cell ratio (normalised): actives lie on both sides, counts scaled to control wells, 1 = unselective
# [2] = biological target: Mitogen-activated protein kinase 7 (Homo sapiens) (UniProt Q13164); assay: ERK5 transactivation activators in reporter cells, primary screen, cell-based, HTS (AID 1508626); conditions: HeLa Gal4-ERK5 transactivation, 18 h, at 5 µM, stronger effect = higher value;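 note: luciferase driven by Gal4-ERK5 fusion binding five Gal4 sites before minimal TATA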
# [3] = measured here: epithelial PC-3E GFP cell survival
# [4] = measured here: mesenchymal TEM4-18 mCherry cell survival
# Sequence of Mitogen-activated protein kinase 7 (Homo sapiens) (Q13164 whole entry, looked up, the tested form may be a part): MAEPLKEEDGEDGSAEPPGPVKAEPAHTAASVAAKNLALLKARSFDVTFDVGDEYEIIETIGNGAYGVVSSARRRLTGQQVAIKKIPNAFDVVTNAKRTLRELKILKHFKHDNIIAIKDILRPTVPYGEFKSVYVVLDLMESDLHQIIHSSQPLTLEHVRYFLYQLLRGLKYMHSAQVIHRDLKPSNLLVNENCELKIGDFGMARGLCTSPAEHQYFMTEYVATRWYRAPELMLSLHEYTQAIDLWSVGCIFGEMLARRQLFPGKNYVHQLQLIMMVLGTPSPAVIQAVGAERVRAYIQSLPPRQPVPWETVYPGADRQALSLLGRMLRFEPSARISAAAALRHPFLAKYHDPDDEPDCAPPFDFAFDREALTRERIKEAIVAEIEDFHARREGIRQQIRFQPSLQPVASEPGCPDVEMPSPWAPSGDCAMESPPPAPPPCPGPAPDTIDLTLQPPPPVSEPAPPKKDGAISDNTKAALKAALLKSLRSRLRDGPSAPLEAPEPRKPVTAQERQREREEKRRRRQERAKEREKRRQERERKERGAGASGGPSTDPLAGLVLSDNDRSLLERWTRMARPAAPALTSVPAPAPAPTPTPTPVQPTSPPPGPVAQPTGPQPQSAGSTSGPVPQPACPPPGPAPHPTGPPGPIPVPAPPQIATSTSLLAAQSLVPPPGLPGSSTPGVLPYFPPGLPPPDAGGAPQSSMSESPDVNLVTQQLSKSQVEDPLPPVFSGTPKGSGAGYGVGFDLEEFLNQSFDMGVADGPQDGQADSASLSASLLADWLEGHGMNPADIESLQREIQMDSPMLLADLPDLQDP
Structure (SMILES),red/green cell ratio (normalised) [1],"normalised cell number [1, 3]","normalised cell number [1, 4]",luciferase signal [2]
C=C[C@@H](C1=CC(=O)C(OC)=C(OC)C1=O)c1ccccc1,0.99 (inactive),1.04,1.04,136 AU (inactive)
OC[C@H]1O[C@@H](O[C@H]2[C@H](O)[C@@H](O)[C@@H](O)O[C@@H]2CO)[C@H](O)[C@@H](O)[C@@H]1O,1.17 (inactive),0.89,1.04,32 AU (inactive)
COc1ccc([C@@H](C)C(=O)c2ccc(O)cc2O)cc1,1.1 (inactive),0.96,1.05,20 AU (inactive)
O=c1cccc2ccc(O)c(O)c2c1O,1.04 (inactive),0.98,1.02,44 AU (inactive)
CCCCCCCCCCCCCCCC(=O)OCC(O)CO (stereo unspecified),0.84 (inactive),1.14,0.96,72 AU (inactive)
C=CCCCCCCCCCCCc1ccco1,1.12 (inactive),0.9,1.01,112 AU (inactive)
CNc1ccccc1C(=O)N1CCc2c([nH]c3ccccc23)C1=O,1.01 (inactive),0.95,0.96,56 AU (inactive)
O=C(O)/C=C/C=C/c1ccc2c(c1)OCO2,1.14 (inactive),0.9,1.03,24 AU (inactive)
CC(C)c1ccc2c(c1)CCC1C(C)(C(N)=O)CCCC21C (stereo unspecified),1.04 (inactive),1.22,1.27,64 AU (inactive)
CC(=O)O[C@H]1CC[C@@]2(C)C(C[C@@H](OC(C)=O)[C@]3(C)C2CC[C@@]2(C)[C@H](c4ccoc4)OC(=O)[C@H]4O[C@]423)C1(C)C (stereo partly specified),1.12 (inactive),1,1.12,60 AU (inactive)
C[C@]12CCC3c4ccc(OC(=O)c5ccccc5)cc4CCC3C1CCC2=O (stereo partly specified),0.85 (inactive),1.24,1.05,40 AU (inactive)
COc1cc2c(cc1OC)-c1c(oc3cc(O)cc(O)c3c1=O)CO2,1.08 (inactive),1.02,1.09,16 AU (inactive)
CC(=O)O[C@@H]1CC[C@@]2(C)C(CC[C@]3(C)C2CC=C2C4CC(C)(C)CC[C@]4(C(=O)O)CC[C@]23C)C1(C)C (stereo partly specified),0.84 (inactive),1.04,0.87,44 AU (inactive)
COc1ccc(-c2cc(=O)c3c(O)c(OC)c(OC)c(OC)c3o2)cc1OC,1.15 (inactive),0.95,1.09,112 AU (inactive)
